Sampled rows, rich in hits. Any-hit rate of the full collection: about 2.2%.
Mito fusion yeast – mitochondrial division inhibition or fusion activation | Potency, µM (doses to about 46.1 µM), inactives show at the top dose growth rescue (activation), usual class: activators | 0.23% of 320,000 active | S. cerevisiae fusion-defective mutant growth rescue, CellTiterGlo 48 h; further: % of control where 0% means no effect; nearly all actives have a fitted effect of over 45% in size
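Luminescent cell viability in 1536-well qHTS format served as the measure of rescued growth in ts fusion-mutant S. cerevisiae cultured on non-fermentable YPEG for 48 hours at 37C.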
Abeta yeast res – restores growth of yeast expressing A-beta42 peptide | yeast expressing A-beta42, growth rescue, OD600, 48 h; response scale: 0% DMSO, 100% iron-clioquinol control | Potency, µM (series often up to 46.1 µM), hits mostly activators | 0.063% of 410,000 active; further: nearly all actives have a fitted effect of over 55% in size
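Yeast A-beta toxicity model in growth medium with pinned compounds, 48 h at 30 C; growth read as absorbance at 600 nm. Normalized to FeCl3/clioquinol equimolar mix (positive) and DMSO (negative).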
aSyn rescue – rescues yeast growth from alpha-synuclein toxicity; 0.14% of 370,000 active; Yeast expressing alpha-synuclein, growth rescue, BacTiter-Glo, 24 h; Potency, µM (series often up to 46.1 µM), for the others: at the top dose growth rescue (activation), usual class: activators; AID 652106; further: % of control where 0% means no effect; nearly all actives have a fitted effect of over 65% in size
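Readout is rescue of growth in alpha-synuclein-expressing yeast, so inhibitors of toxicity appear as activators. Growth after 24 hr at 30 deg C in galactose medium is quantified by luminescence.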
FUS suppressor – suppressors of FUS proteinopathy in yeast | AID 1347120 | S. cerevisiae FUS-expressing, growth rescue, OD600, 24 h | Potency, µM (series often up to 76.6 µM), actives largely listed as activators | 0.24% of 390,000 active;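 further: plate controls were DMSO vehicle for no effect and reference control for full effect; nearly all actives have a fitted effect of over 55% in size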
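Galactose (2%) drives FUS expression in yeast precultured in raffinose; seeding density OD 0.005. Test compounds incubated 24hr at 30C and 99% humidity before absorbance at 600 nm was measured.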
TDP-43 yeast inh – TDP-43 toxicity inhibition in yeast. Potency, µM (top dose mostly 46.1 µM), for inactives: top-dose growth rescue (activation), hits mostly activators. 1.8% of 410,000 active. TDP-43 expressing yeast growth rescue, BacTiter-Glo, 24 h. AID 652104; further: % of control where 0% means no effect; nearly all actives have a fitted effect of over 50% in size
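Luminescence from BacTiter-Glo reports growth of TDP-43-expressing yeast after 24 hr at 30 deg C with compound. Cells were raffinose-pregrown to mid-log, then seeded in galactose medium at OD600=0.02.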
Numbers without * were called inactive; ! = not confirmed by another sample; [ ] = remark or other dose. The call rests on the fitted dose curve; in most records, active means well fitted curve in the direction sought with a large enough effect; inconclusive means small, poorly fitted or top-dose-only effect, or another doubt; inactive means no such curve, though single readings can be large; an effect the other way counts as inactive or inconclusive. Potency means the concentration at half of the fitted maximal effect.

What do the screens show for `CCCN1CNc2c(c(=O)[nH]c(=S)n2CCC(C)C)C1`?
aSyn rescue: -3%

What do the screens show for `CCOC(=O)c1cc(C)n(Cc2cccc(OC)c2OC)c1C`?
Mito fusion yeast: -2%; Abeta yeast res: inactive; aSyn rescue: -15%; FUS suppressor: inactive; TDP-43 yeast inh: 20µM*

How did CN(C)c1ccnc2sc(C(=O)NCc3ccccc3)c(N)c12 do in these assays?
Mito fusion yeast: 23%; Abeta yeast res: inactive; aSyn rescue: 13µM*; FUS suppressor: inactive; TDP-43 yeast inh: inconclusive

Results for Cc1ccccc1NC(=O)c1c(Cl)nc(C)c(Cl)c1C ?
Mito fusion yeast: 3%; Abeta yeast res: inactive; aSyn rescue: 0%; FUS suppressor: inactive; TDP-43 yeast inh: 19%

What do the screens show for `Cc1ccc(N2CCN(C(=O)c3ccccc3F)CC2)c(C)c1`?
Mito fusion yeast: 20%; Abeta yeast res: inactive; aSyn rescue: -20%; FUS suppressor: inactive; TDP-43 yeast inh: inconclusive

Results for O=C(NC1CCCC1)c1cc2c(ccc3ccccc32)o1 ?
Mito fusion yeast: -4%; Abeta yeast res: inactive; aSyn rescue: -3%; TDP-43 yeast inh: 11%

Results for COc1ccccc1NC(=O)CSc1ncn(-c2ccccc2)n1 ?
Mito fusion yeast: 8%; Abeta yeast res: inactive; aSyn rescue: 6%; TDP-43 yeast inh: 10µM*

How did Cn1ccc2c(-c3ccc(C(F)(F)F)cc3)cc3c(c21)C1CCC3O1 (stereo not drawn) do in these assays?
Abeta yeast res: inconclusive; aSyn rescue: -24%; FUS suppressor: inactive; TDP-43 yeast inh: 8.9µM*

How did CCCCC1CC2=C(C(=O)OC(C)(C)O2)C(c2cccc3ccccc23)O1 (stereo not drawn) do in these assays?
Abeta yeast res: inactive; aSyn rescue: 27%; FUS suppressor: inactive; TDP-43 yeast inh: inconclusive

How did COc1ccccc1CNC(=O)Cn1cc2c(n1)-c1c(oc(C(=O)N3CCOCC3)c1C)CC2 do in these assays?
Abeta yeast res: inactive; FUS suppressor: inactive; TDP-43 yeast inh: inconclusive

How did Cc1ccc(CN2C(=O)c3ccccc3Sc3ccc(C(=O)N4CCOCC4)cc32)cc1 do in these assays?
Abeta yeast res: inactive; FUS suppressor: inconclusive; TDP-43 yeast inh: 18%

How did O=C(CSc1nc(=O)[nH]c2c1CCCC2)NCc1ccc(Cl)cc1 do in these assays?
Abeta yeast res: inactive; FUS suppressor: inactive; TDP-43 yeast inh: 21%

Results for O=C(/C=C/c1ccc([N+](=O)[O-])cc1)NCCSc1ccccc1 ?
Mito fusion yeast: 4%; Abeta yeast res: inactive; aSyn rescue: 1%; FUS suppressor: inactive; TDP-43 yeast inh: 19%

How did COc1ccc(C(=O)c2oc3ccccc3c2NC(=O)c2nc(SC)ncc2Cl)cc1Cl do in these assays?
Abeta yeast res: inactive; FUS suppressor: inactive; TDP-43 yeast inh: 10%

How did CC(=O)Nc1nonc1-c1nnc(SCc2ccc(F)cc2Cl)n1C do in these assays?
Abeta yeast res: inactive; FUS suppressor: inactive; TDP-43 yeast inh: 25%[9.22 µM]

Results for COc1ccc(N2C(=O)C(CC(=O)Nc3ccc(F)cc3)N(Cc3ccc4c(c3)OCO4)C2=O)cc1 (stereo not drawn) ?
Abeta yeast res: inactive; FUS suppressor: inactive; TDP-43 yeast inh: -2%

How did COc1cccc(Nc2ccc3cc(S(=O)(=O)N4CCC(C)CC4)ccc3n2)c1 do in these assays?
Abeta yeast res: inactive; FUS suppressor: inactive; TDP-43 yeast inh: 13µM*

Results for O=C(NCc1ccccc1F)C1CCCN(C(=O)N2CCOc3ccccc32)C1 (stereo not drawn) ?
Abeta yeast res: inactive; FUS suppressor: inactive; TDP-43 yeast inh: 16%

Results for Cc1ccnc(NC(=O)c2cccc(S(=O)(=O)N3CCCc4ccccc43)c2)c1 ?
Mito fusion yeast: 22%; Abeta yeast res: inactive; aSyn rescue: 9%; FUS suppressor: inactive; TDP-43 yeast inh: 22µM*

Results for Cc1ccc(Sc2c(C)nn(-c3ccccc3)c2OC(=O)C(C)(C)C)cc1 ?
Abeta yeast res: inactive; FUS suppressor: inactive; TDP-43 yeast inh: 14µM*

Results for COc1ccc(S(=O)(=O)NCC(c2ccco2)S(=O)(=O)c2cccs2)cc1F (stereo not drawn) ?
Abeta yeast res: inactive; FUS suppressor: inactive; TDP-43 yeast inh: inconclusive

Results for Cc1cccc(N=Nc2c(C)nn(-c3ccccc3)c2N)c1C ?
Mito fusion yeast: -8%; Abeta yeast res: inactive; aSyn rescue: -20%; TDP-43 yeast inh: 20µM*

Results for CCCn1c2ccccc2c2nnc(SCC(=O)OCC)nc21 ?
Mito fusion yeast: 25%; Abeta yeast res: inactive; aSyn rescue: -5%; FUS suppressor: inactive; TDP-43 yeast inh: 22%

Results for CC(C)=CCC[C@](C)(O[C@@H]1O[C@H](CO[C@@H]2OC[C@H](O[C@@H]3OC[C@@H](O)[C@H](O)[C@H]3O)[C@H](O)[C@H]2O)[C@@H](O)[C@H](O)[C@H]1O)C1CC[C@]2(C)C1[C@H](O)CC1[C@@]3(C)CC[C@H](O)C(C)(C)C3[C@@H](O)C[C@]12C (stereo partly drawn) ?
Abeta yeast res: inactive; aSyn rescue: 0%; FUS suppressor: inactive; TDP-43 yeast inh: 5%

Results for O=c1c2ccccc2nnn1COc1cccc2ccccc12 ?
Mito fusion yeast: -7%; Abeta yeast res: inactive; aSyn rescue: inconclusive; FUS suppressor: inactive; TDP-43 yeast inh: 13µM*

What do the screens show for `CC(=O)Nc1ccc(C(=O)OCCCOC(=O)c2ccc(NC(C)=O)cc2)cc1`?
Mito fusion yeast: 0%; Abeta yeast res: inactive; aSyn rescue: 3%; FUS suppressor: inactive; TDP-43 yeast inh: 4%

Results for Cc1nc(Nc2ccccc2Cl)sc1C(=O)Nc1ccccc1 ?
Mito fusion yeast: 16µM*; Abeta yeast res: inactive; aSyn rescue: -10%; FUS suppressor: inactive; TDP-43 yeast inh: 10%

Results for COc1ccc(/C=C2/C(=O)ON=C2c2ccccc2)cc1OC ?
Mito fusion yeast: -3%; Abeta yeast res: inactive; aSyn rescue: 13µM*; FUS suppressor: inactive; TDP-43 yeast inh: inconclusive

How did COCCN1Cc2cccc(C(=O)Nc3ccc(C)c(F)c3)c2C1=O do in these assays?
Abeta yeast res: inactive; FUS suppressor: inactive; TDP-43 yeast inh: 13µM*

Results for COc1cc(C)cc2oc(=O)c(CC(=O)N3CCN(C(=O)C4COc5ccccc5O4)CC3)c(C)c12 (stereo not drawn) ?
Mito fusion yeast: 2%; Abeta yeast res: inactive; aSyn rescue: 1%; FUS suppressor: inactive; TDP-43 yeast inh: -2%

How did COc1ccc(C)cc1NC(=O)C(Sc1nnc(-c2ccncc2)n1-c1ccc(Cl)cc1)c1ccccc1 (stereo not drawn) do in these assays?
Mito fusion yeast: 14%; Abeta yeast res: inactive; aSyn rescue: 7%; FUS suppressor: 22µM*; TDP-43 yeast inh: -1%

What do the screens show for `COc1cccc(C(O)c2nc(-c3ccncc3)cs2)c1` (stereo not drawn)?
Abeta yeast res: inactive; aSyn rescue: -5%; FUS suppressor: inactive; TDP-43 yeast inh: 25%

How did Cn1ncc(SCc2ccccc2)c(Cl)c1=O do in these assays?
Mito fusion yeast: -8%; Abeta yeast res: inactive; aSyn rescue: 11%; FUS suppressor: inactive; TDP-43 yeast inh: 20µM*

Results for Cc1ccccc1N=C1SC(CC(=O)Nc2ccc3ccccc3c2)C(=O)N1Cc1ccccn1 (stereo not drawn) ?
Mito fusion yeast: 12%; Abeta yeast res: inactive; aSyn rescue: inconclusive; FUS suppressor: inactive; TDP-43 yeast inh: 28µM*

What do the screens show for `COc1ccc(-c2cc(-c3ccccc3O)[nH]n2)cc1OC`?
Mito fusion yeast: -8%; Abeta yeast res: inactive; aSyn rescue: 11%; FUS suppressor: inactive; TDP-43 yeast inh: 13µM*
